We go through 35 compounds from publication PMC5540273 (PLoS ONE, 2017).
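Also: KINOMEscan kinase panel screen.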

The subject of the first assay is IRAK4. The conditions noted are these: concentration: 1 μM, replicates: in singlicate; n = 1.
As for `COc1cc2ncnc(Nc3ccc(OCc4ccccc4Br)c(Cl)c3)c2cc1OC.Cl` [GI261590], the “%Inh” value was 18%.
With `CSc1nn2c(=O)cc(N3CCOCC3)nc2n1Cc1cccc(Cl)c1Cl` [GSK2347225], the “%Inh” value is on record as 0%.
The same measure, in the same setting: with `Fc1cccc(COc2ccc(Nc3ncnc4sc(-c5ccc[nH]5)cc34)cc2Cl)c1` [GW707818] the figure was 0%.
As to `Cl.O=S(=O)(c1cccc(F)c1)c1ccc(Nc2ncnc3cc(Br)sc23)cc1Cl` [GSK306886], the “%Inh” value is 0%.
In the case of `CN1c2ccc(-c3ccc(C(=O)NCCO)cc3)cc2-c2[nH]ncc2S1(=O)=O`, the “%Inh” value is given as 0%.
As to `Nc1nc(-c2ccc3c(N)n[nH]c3c2)cc(N2CCCCC2)n1` [GSK2228768], the “%Inh” value worked out at 9%.
In the case of `Cn1ccc2ncnc(Oc3ccc(NC(=O)Nc4cccnc4)c(Cl)c3)c21`, the “%Inh” value was 6%.
Same read-out and setting: with `Clc1cc(Nc2ncnc3cc[nH]c23)ccc1OCc1ccccn1` the figure was 2%; with `Cl.Cl.c1ccc(-c2cc3ccncc3cc2OC2CCNCC2)cc1` [GSK1122999], 1%; with `Fc1ccc(Nc2nccc(-c3c(-c4ccc(Cl)cc4)nn4ncccc34)n2)cc1F` [GW829058], 0%.
Consider `C[C@H]1CC[C@@H](C(=O)Nc2ccccc2)CN1c1cc(-c2ccc3c(N)n[nH]c3c2)nc(N)n1` [GSK2283293], for which the “%Inh” value was determined as 0%.
Same read-out and setting: with `FC(F)(F)c1cc(Nc2nccc(-c3c(-c4ccc(Cl)cc4)nn4ncccc34)n2)ccc1Cl` [GW829351] the figure was 0%; with `FC(F)(F)c1ccc(-c2cc(-c3c[nH]nc3-c3ccccn3)ccn2)cc1` [GW599550], 3%.
For `Nc1nc(-c2cccnc2)c(-c2ccnc3ccccc23)s1` [GW684083], the “%Inh” value was 1%.
In the case of `Cl.c1ccc(Cn2ncc3cc(Nc4ncnc5ccccc45)ccc32)cc1` [GW273749], the “%Inh” value was found to be 9%.
For `O=C(NCCCN1CCCC1=O)c1cnc(NCc2cc(Cl)ccc2Cl)nc1NC1CCNCC1`, the “%Inh” value is on record as 2%.
Regarding `Cc1ccc(O)cc1Nc1cc(C(F)(F)F)nc2ccc(-c3ccncc3)cc12` [GW630823], the “%Inh” value is 0%.
With `C[C@@H]1CCN(C(=O)CO)C[C@@H]1N(C)c1ncnc2[nH]ccc12`, the “%Inh” value was determined as 0%.
Consider `COc1ccc(NC(=O)Nc2ccc(C)c(-c3ccc(C(=O)Nc4ccncc4)cc3)c2)cc1` [GSK1398475], for which the “%Inh” value worked out at 0%.
The same measure, in the same setting: with `O=c1cc(N2CCOCC2)nc2n(Cc3cccc(Cl)c3)ccn12` [GSK2296823] the figure was 16%; with `CC(C)N1CCC(n2cnc(-c3ccc(F)cc3)c2-c2ccnc(N)n2)CC1` [SB-223132], 0%; with `Clc1cccc(-c2nc(Nc3ccncc3)c3ccccc3n2)c1` [GW873004], 0%.
For the compound `COC(=O)c1c(-c2ccccc2)c2cc(Cl)ccc2c(=O)n1Cc1ccc(S(C)(=O)=O)cc1`, the “%Inh” value turned out to be 9%.
Turning to `Oc1ccc2ncnc(Nc3ccc(OCc4ccccc4)cc3)c2c1` [GI262866], the “%Inh” value turned out to be 5%.
As for `COc1cc2c(Nc3cccc(NC(=O)c4ccccc4)c3)ncnc2cc1OCCCN1CCOCC1` [GSK223810], the “%Inh” value was 0%.
On to `CCc1nc(-c2cccc(C)c2)c(-c2ccnc(NC(=O)c3ccccc3)c2)s1`, for which the “%Inh” value is reported as 6%.
Take `Clc1ccc(-c2cc(-c3c[nH]nc3-c3ccccn3)ccn2)cc1` [GW681251]: the “%Inh” value came out at 8%.
Regarding `Nc1nc(-c2ccc3c(N)n[nH]c3c2)cc(N2CCC[C@@H](C(=O)Nc3ccccc3)C2)n1.O=C(O)C(F)(F)F.O=C(O)C(F)(F)F` [GSK2288359], the “%Inh” value was 0%.
With `CCn1c(-c2ccncc2)nc2cnccc21` [SB-735216], the “%Inh” value was 17%.
Same read-out and setting: to `Cn1ccc2ncnc(Nc3ccc(Oc4cccc(Cl)c4)c(Cl)c3)c21` belongs 27%; to `Fc1ccc(-c2ncn(CCCNCc3ccccc3)c2-c2ccncc2)cc1`, 19%; to `CC(C)(C)OC(=O)NC1CCCN(c2cc(-c3ccc4c(N)n[nH]c4c3)nc(N)n2)C1` (stereo not shown) [GSK2286096], 8%.
As to `CC(=O)Nc1n[nH]c2ncc(-c3ccccc3)cc12` [SB-548492], the “%Inh” value is listed as 0%.
On to `COc1ccc(Nc2nccc(N3CCC(NC(=O)Nc4ccc5c(c4)OCO5)C3)n2)cc1` (stereo not shown) [GSK1379745], for which the “%Inh” value came out at 6%.
For the compound `CN1CCC(n2cnc(-c3ccc(F)cc3)c2-c2ccnc(NC3CCNCC3)n2)CC1` [SB-229482], the “%Inh” value is on record as 4%.

Another assay concerns ITK. The conditions noted are these: concentration: 1 μM, replicates: in singlicate; n = 1.
For `COc1cc2ncnc(Nc3ccc(OCc4ccccc4Br)c(Cl)c3)c2cc1OC.Cl` [GI261590], the “%Inh” value was 12%.
Take `CSc1nn2c(=O)cc(N3CCOCC3)nc2n1Cc1cccc(Cl)c1Cl` [GSK2347225]: the “%Inh” value turned out to be 13%.
Take `Fc1cccc(COc2ccc(Nc3ncnc4sc(-c5ccc[nH]5)cc34)cc2Cl)c1` [GW707818]: the “%Inh” value was 0%.
Same read-out and setting: with `Cl.O=S(=O)(c1cccc(F)c1)c1ccc(Nc2ncnc3cc(Br)sc23)cc1Cl` [GSK306886] the figure was 0%; with `CN1c2ccc(-c3ccc(C(=O)NCCO)cc3)cc2-c2[nH]ncc2S1(=O)=O`, 12%; with `Nc1nc(-c2ccc3c(N)n[nH]c3c2)cc(N2CCCCC2)n1` [GSK2228768], 18%.
`Cn1ccc2ncnc(Oc3ccc(NC(=O)Nc4cccnc4)c(Cl)c3)c21`: the “%Inh” value was 11%.
For the compound `Clc1cc(Nc2ncnc3cc[nH]c23)ccc1OCc1ccccn1`, the “%Inh” value was found to be 0%.
With `Cl.Cl.c1ccc(-c2cc3ccncc3cc2OC2CCNCC2)cc1` [GSK1122999], the “%Inh” value is recorded as 11%.
`Fc1ccc(Nc2nccc(-c3c(-c4ccc(Cl)cc4)nn4ncccc34)n2)cc1F` [GW829058]: the “%Inh” value is given as 18%.
`C[C@H]1CC[C@@H](C(=O)Nc2ccccc2)CN1c1cc(-c2ccc3c(N)n[nH]c3c2)nc(N)n1` [GSK2283293]: the “%Inh” value is 17%.
As for `FC(F)(F)c1cc(Nc2nccc(-c3c(-c4ccc(Cl)cc4)nn4ncccc34)n2)ccc1Cl` [GW829351], the “%Inh” value is 0%.
For `FC(F)(F)c1ccc(-c2cc(-c3c[nH]nc3-c3ccccn3)ccn2)cc1` [GW599550], the “%Inh” value was determined as 11%.
Consider `Nc1nc(-c2cccnc2)c(-c2ccnc3ccccc23)s1` [GW684083], for which the “%Inh” value was determined as 15%.
On the same count and under the same terms, to `Cl.c1ccc(Cn2ncc3cc(Nc4ncnc5ccccc45)ccc32)cc1` [GW273749] belongs 0%; to `O=C(NCCCN1CCCC1=O)c1cnc(NCc2cc(Cl)ccc2Cl)nc1NC1CCNCC1`, 0%.
Take `Cc1ccc(O)cc1Nc1cc(C(F)(F)F)nc2ccc(-c3ccncc3)cc12` [GW630823]: the “%Inh” value is reported as 19%.
For the compound `C[C@@H]1CCN(C(=O)CO)C[C@@H]1N(C)c1ncnc2[nH]ccc12`, the “%Inh” value stood at 0%.
As for `COc1ccc(NC(=O)Nc2ccc(C)c(-c3ccc(C(=O)Nc4ccncc4)cc3)c2)cc1` [GSK1398475], the “%Inh” value is recorded as 9%.
Consider `O=c1cc(N2CCOCC2)nc2n(Cc3cccc(Cl)c3)ccn12` [GSK2296823], for which the “%Inh” value turned out to be 19%.
For `CC(C)N1CCC(n2cnc(-c3ccc(F)cc3)c2-c2ccnc(N)n2)CC1` [SB-223132], the “%Inh” value is reported as 0%.
As to `Clc1cccc(-c2nc(Nc3ccncc3)c3ccccc3n2)c1` [GW873004], the “%Inh” value was determined as 21%.
`COC(=O)c1c(-c2ccccc2)c2cc(Cl)ccc2c(=O)n1Cc1ccc(S(C)(=O)=O)cc1`: the “%Inh” value is given as 21%.
With `Oc1ccc2ncnc(Nc3ccc(OCc4ccccc4)cc3)c2c1` [GI262866], the “%Inh” value is given as 4%.
As to `COc1cc2c(Nc3cccc(NC(=O)c4ccccc4)c3)ncnc2cc1OCCCN1CCOCC1` [GSK223810], the “%Inh” value is 9%.
Still for that read-out and setting: to `CCc1nc(-c2cccc(C)c2)c(-c2ccnc(NC(=O)c3ccccc3)c2)s1` belongs 16%.
As for `Clc1ccc(-c2cc(-c3c[nH]nc3-c3ccccn3)ccn2)cc1` [GW681251], the “%Inh” value was 16%.
For `Nc1nc(-c2ccc3c(N)n[nH]c3c2)cc(N2CCC[C@@H](C(=O)Nc3ccccc3)C2)n1.O=C(O)C(F)(F)F.O=C(O)C(F)(F)F` [GSK2288359], the “%Inh” value is 0%.
In the case of `CCn1c(-c2ccncc2)nc2cnccc21` [SB-735216], the “%Inh” value came out at 0%.
As for `Cn1ccc2ncnc(Nc3ccc(Oc4cccc(Cl)c4)c(Cl)c3)c21`, the “%Inh” value is 23%.
As to `Fc1ccc(-c2ncn(CCCNCc3ccccc3)c2-c2ccncc2)cc1`, the “%Inh” value came out at 21%.
For the compound `CC(C)(C)OC(=O)NC1CCCN(c2cc(-c3ccc4c(N)n[nH]c4c3)nc(N)n2)C1` (stereo not shown) [GSK2286096], the “%Inh” value was determined as 6%.
For the compound `CC(=O)Nc1n[nH]c2ncc(-c3ccccc3)cc12` [SB-548492], the “%Inh” value is 0%.
The same measure, in the same setting: to `COc1ccc(Nc2nccc(N3CCC(NC(=O)Nc4ccc5c(c4)OCO5)C3)n2)cc1` (stereo not shown) [GSK1379745] belongs 6%; to `CN1CCC(n2cnc(-c3ccc(F)cc3)c2-c2ccnc(NC3CCNCC3)n2)CC1` [SB-229482], 0%.
